This passage reports growth results from PubChem BioAssay (NCI).

This is part of a sample that, as a whole, favours compounds with a hit. Of some 83,000 tested, about 20% had one in any assay.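 Each cell line was grown in a 96-well plate and treated with one concentration of compound for 48 hours. Values below 10 were considered active.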 Values without a mark were called inactive. Activity calls are given as the source filed them.

Holding throughout (assay): NCI-60 one-dose screen, 48 h (100 = growth as untreated, 0 = no growth, -100 = all killed)
One experiment deals with SK-MEL-2 melanoma. To be noted: 10 µM unless noted.
For the next experiment, the system named is EKVX NSCLC. As to conditions: 10 µM unless noted.
The next experiment has as its system SN12C renal. As to conditions: 10 µM unless noted.
The test system of the next experiment is UO-31 renal. As to conditions: 10 µM unless noted.
A further experiment concerns TK-10 renal. To be noted: 10 µM unless noted.
The next experiment relates to ACHN renal. As to conditions: 10 µM unless noted.
The test system of a further experiment is CAKI-1 renal. To be noted: 10 µM.
The subject of another experiment is A498 renal. As to conditions: 10 µM unless noted.
The test system of another experiment is CCRF-CEM leukemia. As to conditions: 10 µM unless noted.
For another experiment, the system named is MOLT-4 leukemia. To be noted: 10 µM unless noted.
The subject of the next experiment is SR leukemia. As to conditions: 10 µM unless noted.
Another experiment deals with RPMI-8226 leukemia. To be noted: 10 µM unless noted.
A further experiment deals with OVCAR-8 ovarian. To be noted: 10 µM unless noted.
In a further experiment the test system is OVCAR-5 ovarian. To be noted: 10 µM unless noted.
The next experiment concerns OVCAR-4 ovarian. To be noted: 10 µM unless noted.
The test system of a further experiment is SK-OV-3 ovarian. To be noted: 10 µM unless noted.
Another experiment concerns IGROV1 ovarian. To be noted: 10 µM unless noted.
For the next experiment, the system named is OVCAR-3 ovarian. To be noted: 10 µM unless noted.
A further experiment deals with HS 578T breast. To be noted: 10 µM unless noted.
In the next experiment the test system is NCI/ADR-RES ovarian. To be noted: 10 µM unless noted.

As for `O=S(=O)(NCCCNc1nccc(-n2cnc3ccccc32)n1)c1ccc(F)cc1`, the growth in the experiment on SK-MEL-2 melanoma was 85.8%; in the experiment with EKVX NSCLC, 61.2%; with SN12C renal, 89%; in the experiment with UO-31 renal, 59.3%; in the experiment with TK-10 renal, 91.9%; in the experiment on ACHN renal, 81.1%. Further, the growth was 71% in the experiment with CAKI-1 renal; 70.6% in the experiment with A498 renal; 49.1% with CCRF-CEM leukemia; 33.2% in the experiment on MOLT-4 leukemia; 36.8% with SR leukemia; 57.7% in the experiment on RPMI-8226 leukemia. Moreover, the growth was 62.5% in the experiment on OVCAR-8 ovarian; 98.6% in the experiment on OVCAR-5 ovarian; 44.2% with OVCAR-4 ovarian; 85.1% in the experiment with SK-OV-3 ovarian; 91.8% in the experiment with IGROV1 ovarian; 86.7% with OVCAR-3 ovarian. The growth is 82.4% in the experiment on HS 578T breast and 64.3% in the experiment on NCI/ADR-RES ovarian.

As for `Oc1ccc(CSc2nnc(-c3ccc(Br)cc3)o2)c2cccnc12`, the growth in the experiment on SK-MEL-2 melanoma is 68.1%; in the experiment with EKVX NSCLC, 58.9%; in the experiment with SN12C renal it was 45.2%; in the experiment with UO-31 renal it was 7.37% (active); in the experiment on TK-10 renal, 60%; in the experiment with ACHN renal, 17.8%. Further, the growth in the experiment on CAKI-1 renal is 25.6%; in the experiment on A498 renal it was 74.5%; in the experiment with CCRF-CEM leukemia, 15.2%; with MOLT-4 leukemia, 24.1%; in the experiment with SR leukemia, 42.3%; in the experiment with RPMI-8226 leukemia, 10.8%. Also, the growth in the experiment on OVCAR-8 ovarian is 27.7%; in the experiment on OVCAR-5 ovarian it was 89.6%; with OVCAR-4 ovarian it was 22%; in the experiment with SK-OV-3 ovarian it was 50.2%; with IGROV1 ovarian it was 31.6%; with OVCAR-3 ovarian, 27.4%. Moreover, the growth with HS 578T breast was -2.18% (active); with NCI/ADR-RES ovarian, 13.4%.

With `COc1ccc([C@H]2c3[nH]c4ccccc4c3C[C@@H]3C(=O)N(C4CCN(Cc5ccccc5)CC4)CC(=O)N23)c(OC)c1`, the growth with SK-MEL-2 melanoma is 103%; in the experiment with EKVX NSCLC, 64.5%; with SN12C renal, 75.6%; in the experiment with UO-31 renal, 42.6%; with TK-10 renal, 103%; in the experiment on ACHN renal it was 76%. The growth in the experiment with CAKI-1 renal was 56.4%; in the experiment on A498 renal, 93.8%; in the experiment on CCRF-CEM leukemia, 61.8%; with MOLT-4 leukemia, 45.1%; in the experiment with SR leukemia it was 29.9%; in the experiment with RPMI-8226 leukemia, 52.9%. The growth with OVCAR-8 ovarian was 88.7%; in the experiment with OVCAR-5 ovarian, 90%; in the experiment with OVCAR-4 ovarian it was 82.7%; with SK-OV-3 ovarian it was 93%; with IGROV1 ovarian it was 50.6%; in the experiment with OVCAR-3 ovarian, 80.4%. In addition, the growth with HS 578T breast is 82.3%; in the experiment with NCI/ADR-RES ovarian, 68.3%.

As for `O=C(O)c1ccc(-n2cc(CNc3ccc(Cl)cc3)c(-c3ccc(F)cc3)n2)cc1`, the growth is 99.1% in the experiment on SK-MEL-2 melanoma; 81.1% with EKVX NSCLC; 99% with SN12C renal; 80.5% in the experiment on UO-31 renal; 119% in the experiment with TK-10 renal; 78.9% with ACHN renal. Also, the growth in the experiment with CAKI-1 renal was 83.8%; in the experiment with A498 renal, 88.6%; with CCRF-CEM leukemia, 91.8%; in the experiment with MOLT-4 leukemia, 85.4%; in the experiment with SR leukemia, 121%; in the experiment with RPMI-8226 leukemia, 80.2%. The growth in the experiment with OVCAR-8 ovarian is 92.4%; with OVCAR-5 ovarian, 106%; in the experiment with OVCAR-4 ovarian, 101%; with SK-OV-3 ovarian, 110%; in the experiment on IGROV1 ovarian, 102%; with OVCAR-3 ovarian, 105%. Besides, the growth in the experiment on HS 578T breast is 100%; with NCI/ADR-RES ovarian, 102%.

Regarding `N#Cc1c(-c2cccs2)cc(-c2cnccn2)nc1SCC(=O)NNC(=S)Nc1ccc(F)cc1`, the growth in the experiment with SK-MEL-2 melanoma was 123%; in the experiment with EKVX NSCLC, 103%; with SN12C renal it was 100%; in the experiment on UO-31 renal, 79%; in the experiment on TK-10 renal, 108%; in the experiment with ACHN renal, 104%. The growth was 99.1% in the experiment with CAKI-1 renal; 118% with A498 renal; 93.6% with CCRF-CEM leukemia; 94.9% in the experiment with MOLT-4 leukemia; 85.1% in the experiment on SR leukemia; 105% in the experiment with RPMI-8226 leukemia. In addition, the growth is 104% in the experiment with OVCAR-8 ovarian; 109% in the experiment with OVCAR-5 ovarian; 96.3% with OVCAR-4 ovarian; 121% in the experiment with SK-OV-3 ovarian; 106% in the experiment on IGROV1 ovarian; 122% with OVCAR-3 ovarian. For the same molecule, the values for the growth with HS 578T breast and with NCI/ADR-RES ovarian were 109% and 106%, respectively.

Regarding `COc1ccc(S(=O)(=O)NCCCNc2nccc(-n3cnc4ccccc43)n2)cc1`, the growth with SK-MEL-2 melanoma was 103%; in the experiment on EKVX NSCLC, 84.4%; with SN12C renal, 92.4%; with UO-31 renal, 67.2%; in the experiment with TK-10 renal it was 103%; in the experiment with ACHN renal, 88.2%. Also, the growth in the experiment with CAKI-1 renal is 68.8%; with A498 renal, 81.9%; in the experiment on CCRF-CEM leukemia, 91.4%; in the experiment on MOLT-4 leukemia it was 77%; with SR leukemia, 77.6%; in the experiment on RPMI-8226 leukemia, 78.6%. The growth with OVCAR-8 ovarian was 93.7%; with OVCAR-5 ovarian it was 99.6%; in the experiment with OVCAR-4 ovarian, 77.4%; in the experiment with SK-OV-3 ovarian, 96.2%; with IGROV1 ovarian it was 91.4%; in the experiment with OVCAR-3 ovarian, 105%. In addition, the growth with HS 578T breast is 84.8%; in the experiment with NCI/ADR-RES ovarian it was 105%.

On to `Oc1ccc(-c2nnc(SCc3ccc(O)c4ncccc34)o2)cc1`, for which the growth in the experiment on SK-MEL-2 melanoma was 17%; in the experiment with EKVX NSCLC, 15.6%; with SN12C renal, 6.09% (active); in the experiment with UO-31 renal, -5.74% (active); with TK-10 renal, 13.6%; in the experiment with ACHN renal it was 3.36% (active). For the same molecule, the growth with CAKI-1 renal was 3.35% (active); in the experiment with A498 renal, -8.21% (active); in the experiment with CCRF-CEM leukemia, 12.1%; in the experiment with MOLT-4 leukemia, 16.5%; in the experiment on SR leukemia, 37.4%; in the experiment on RPMI-8226 leukemia, 4.27% (active). In addition, the growth with OVCAR-8 ovarian is 15.9%; with OVCAR-5 ovarian, 27.1%; in the experiment on OVCAR-4 ovarian, 9.9% (active); in the experiment on SK-OV-3 ovarian, -3.56% (active); with IGROV1 ovarian it was 3.93% (active); in the experiment on OVCAR-3 ovarian, 6.01% (active). For the same molecule, the growth was -0.346% (active) with HS 578T breast and 7.18% (active) in the experiment with NCI/ADR-RES ovarian.
